Source: PubChem BioAssay (several laboratories)
The list is not random: actives were taken first. Their share in the collection is about 6.6%.
BoNT F protease: blocks Botulinum neurotoxin F light chain protease; inhibition, % at 10 µM; 360,000 compounds, 0.22% hits; AID 588497; Multiplex microsphere protease cleavage assay, flow cytometry; in the data active = inhibition above about 35%, passing the limit was not always enough; inconclusive = no clear call, values can overlap the other calls
BoNT-A LC inh2: BoNT A light chain protease inhibition | AID 588499 | multiplex microsphere protease substrate cleavage, flow cytometry | inhibition, % at 10 µM | 360,000 compounds, 0.17% hits
GDH-TPI inh: counter-screen for M. tuberculosis FBA inhibitors: GDH-TPI coupled enzymes | GDH-TPI coupled enzyme counterscreen, NADH absorbance | inhibition, % at 4.8 µM | 360,000 compounds, 1.2% hits | AID 588335; in the data active = inhibition above about 30%
Anthrax LF inh2: blocks Bacillus anthracis lethal factor protease; multiplex microsphere protease cleavage assay, LF; inhibition, % at 10 µM; 360,000 compounds, 0.12% hits; AID 588501
Bead autofluor: compound fluorescence in toxin protease inhibitor counterscreen; compound autofluorescence counterscreen, microsphere flow cytometry; hits give high values; AID 624483; fluorescence intensity (no concentration beside the values); 360,000 compounds, 3.1% hits; in the data active = fluorescence intensity above about 16000; inconclusive = no clear call, values can overlap the other calls
FBA Mtb inh: Mtb fructose-bisphosphate aldolase inhibition | P9WQA3 | 360,000 compounds, 2.3% hits | inhibition, % at 1 µM | purified M. tuberculosis FBA, fluorescence read-out; in the data active = inhibition above about 27%
Target sequence (P9WQA3 whole entry, looked up): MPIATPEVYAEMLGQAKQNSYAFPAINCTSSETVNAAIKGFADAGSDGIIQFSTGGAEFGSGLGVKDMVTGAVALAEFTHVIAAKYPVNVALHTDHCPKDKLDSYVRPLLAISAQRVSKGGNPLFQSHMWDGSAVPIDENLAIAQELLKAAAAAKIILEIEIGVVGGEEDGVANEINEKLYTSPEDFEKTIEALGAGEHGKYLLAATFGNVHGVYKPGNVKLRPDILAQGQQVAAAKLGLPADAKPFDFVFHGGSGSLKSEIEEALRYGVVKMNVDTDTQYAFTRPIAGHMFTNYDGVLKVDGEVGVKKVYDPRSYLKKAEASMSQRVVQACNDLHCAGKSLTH
Each line names hits and unclear results; the compound was inactive in the other large screens; ! = not active in a repeat. Cut-off read from the data, not from the text of the source, unless noted: active = inhibition above about 30%; inconclusive = no clear call, values can overlap the other calls; inactive = below that.

O=C(c1cccnc1)c1cc2ccccc2[nH]1	GDH-TPI inh 35
CC(=O)Nc1ccc(NC(=O)CN(c2cccc(C)c2)S(C)(=O)=O)cc1	Bead autofluor 22430
COc1cccc(C=C2SC(=S)NC2=O)c1	GDH-TPI inh 31
CCOc1ccccc1N1CCN(CC(=O)Nc2cc(C)on2)CC1	none
Cc1nn(C(C)c2n[nH]c(=S)n2-c2ccc(F)cc2)c(C)c1[N+](=O)[O-] (stereo unspecified)	Bead autofluor 17161
COc1cc(/C=N\NC(=O)CNC(=O)C2COc3ccccc3O2)ccc1O (stereo unspecified)	none
COc1ccccc1CCNC(=O)c1ccc(C)o1	BoNT-A LC inh2 inconclusive, Bead autofluor 21801
Cc1nn2c(C)nc3sc4c(c3c2nc1=O)CC(C)(C)OC4	Bead autofluor 25222
CN1CCN(C(=O)c2cccc(-c3cccc4nccn34)c2)CC1	none
O=C1C(=C(I)I)c2ccccc2-c2ccccc21	none
Cc1ccc(C(=O)NNC(=O)c2nn(-c3ccc(F)cc3)ccc2=O)cc1	BoNT F protease inconclusive, GDH-TPI inh 33
O=C1C2C3C=CC(CC3)C2C(=O)N1c1ccccc1[N+](=O)[O-] (stereo unspecified)	none
CCCCn1c(O)c(C(CC)=Nc2ccc3c(c2)CCC3)c(=O)[nH]c1=O	Bead autofluor 16607
O=c1[nH]c(SCC2CCCCO2)nc2ccccc12 (stereo unspecified)	BoNT-A LC inh2 inconclusive, Bead autofluor 21391
CCOC(=O)c1cc2c(=O)n3ccccc3nc2n(CC(C)C)c1=NC(=O)c1ccco1	FBA Mtb inh 135
CC(C)c1cc(=O)n2[nH]c(N)nc2n1	none
Cc1ccccc1-c1cc2nc(NCCN3CCNC3=O)n(C)c(=O)c2s1	none
O=C(NC1CCCCC1)N1CCCC1	Bead autofluor 21923
O=C(O)C1CCCCC1C(=O)NCc1ccccn1 (stereo unspecified)	none
CC(=O)N1CCN(C(=O)c2ccco2)CC1	none
Cc1ccc(NC(=O)CN(C)CC(=O)Nc2sc3c(c2C(N)=O)CCC3)cc1	none
Cc1cc(N2CCC(C(=O)N3CCN(c4cccc(C)c4C)CC3)CC2)n2ncnc2n1	Bead autofluor 17532
COc1ccc(CNC(=O)COC(=O)Cc2ccsc2)cc1	none
Fc1ccc(-c2ccc(/C=N/n3cnnc3)o2)cc1	GDH-TPI inh 41
O=C(NCCc1ccccc1)[C@@H]1CC=C[C@@H]2CCN(C3CCCCC3)C(=O)[C@@H]21	none
CCCC(=O)N(c1ccc(OCC)cc1)S(=O)(=O)c1ccc2c3c(cccc13)C(=O)N2C	none
CCCCn1c(N)c(N(CCC(C)C)C(=O)CN2C(=O)C3CCCCC3C2=O)c(=O)[nH]c1=O (stereo unspecified)	none
CN1/C(=C\C=N\NC(=O)c2ccc(O)cc2)C(C)(C)c2ccccc21	GDH-TPI inh 40
O=C(c1cccs1)N1C[C@H](n2cc(C3CC3)nn2)[C@@H](O)C[C@@H]1c1ccc(Cl)cc1	none
Cn1nc(-c2ccc(Cl)cc2)c2cc(C(=O)N3CCOCC3)sc21	none
CCOc1ccccc1NC(=O)Nc1c(C)n(-c2ccccc2)c(=O)n1C	Bead autofluor 20830
O=C(Nc1ccc2c(c1)OCO2)C1Cc2c(-c3ccccc3Oc3ccccc3)ccnc2O1 (stereo unspecified)	none
CC(=O)Nc1ccc(S(=O)(=O)Nc2ccccc2C(=O)N2CCCCCC2)cc1	none
CCCn1cc(C(CC(=O)O)C(=O)O)c2ccccc21 (stereo unspecified)	Bead autofluor 24400
Cc1ccc(CCNC(=O)C2CCC(=O)N2CCc2ccccc2)cc1 (stereo unspecified)	none
O=c1/c(=C/c2ccccn2)sc2n1CN(c1ccccc1)CN=2	none
O=C(NCc1cccc(C(F)(F)F)c1)C1CCCN(c2ncccn2)C1 (stereo unspecified)	BoNT-A LC inh2 inconclusive, Bead autofluor 22625
Cc1ccc(NC(=O)CCOc2ccccc2C)cc1F	none
Cc1cc(NC(=O)COC(=O)c2c(C)nn(Cc3ccccc3Cl)c2Cl)no1	Bead autofluor 24183
C=CCn1c(=O)c2ccccc2n2c(SCC(=O)/C(C#N)=C(\C)N)nnc12	BoNT-A LC inh2 inconclusive, Bead autofluor 24633!
OC(CCN1CC2CCC(CC2)C1)(Cc1ccccc1)c1ccco1 (stereo unspecified)	none
COc1ccc(CSCC(=O)Nc2ccccc2)cc1[N+](=O)[O-]	none
Fc1cccc(Cl)c1/C=N/n1c(-c2cccnc2)n[nH]c1=S	none
COc1cc(/C=N/Nc2cc(C)nc(N)n2)ccc1O	none
CN=C1SC(CC(=O)Nc2cc(Cl)ccc2Cl)C(=O)N1C (stereo unspecified)	Bead autofluor 21833
CN1CCN(c2ccccc2NC(=O)c2cc3ccccc3o2)CC1	Bead autofluor 21317
CCCN(C(=O)c1cn(-c2ccccc2)nc1-c1ccc(OC)cc1)C1CCS(=O)(=O)C1 (stereo unspecified)	none
O=C(c1ccc(-n2cncn2)c2ccoc12)N1CCOCC1	none
COc1ccccc1Oc1ccc(S(=O)(=O)N2CCCC2)cc1	Bead autofluor 23093
CC1CCN(S(=O)(=O)c2ccc3c(c2)c(=O)c(C(=O)NCc2ccco2)cn3C)CC1	BoNT F protease 38
CC(C)(C)NC(=O)COC(=O)c1ccc(Cl)c(S(N)(=O)=O)c1	none
CCOC(=O)C1CCC2(CC1)C(C#N)=C(N)Oc1n[nH]c(C)c12 (stereo unspecified)	Bead autofluor 20477
C[C@@H]1CN([C@H](C)CO)C(=O)c2c(c3ccccc3n2C)-c2ccccc2CO[C@@H]1CN(C)S(=O)(=O)c1cccs1	none
Cc1cc(Cl)ccc1-c1nc(NCc2ccccc2)nc2ccsc12	none
COc1cc(C)ccc1S(=O)(=O)NC(=O)C1(C)CCN1C(=O)Cc1ccccc1Cl (stereo unspecified)	none
CNc1ccc2ncc(-c3cccc(C(=O)N(C)C)c3)n2n1	FBA Mtb inh 156
O=C(CSc1nnc(-c2ccc(Cl)cc2)n1-c1ccccc1)N/N=C/c1ccccc1C(=O)O	BoNT F protease 41
COc1ccc(/C=N/Nc2cc(C)nc(N)n2)cc1	GDH-TPI inh 35.2
N#Cc1c(C(F)(F)F)cc(-c2cccs2)nc1SC(C(=O)O)c1ccccc1 (stereo unspecified)	none
COc1ccccc1N1CCN(Cc2ccccc2)CC1	none
COc1cccc(OCC(O)CN2CCC(CN3C(=O)c4cccc5cccc(c45)C3=O)CC2)c1 (stereo unspecified)	none
Cc1cccc2cc(C#N)c(NCc3ccccc3)nc12	FBA Mtb inh 30
O=S(=O)(NCc1ccco1)c1ccc(Cl)nc1	none
CCOc1ccc(/C=C(\C)C(=O)c2c(C)cc(C)[nH]c2=O)cc1	GDH-TPI inh 46
C=CCNC(=S)NNC(=O)c1cccn(Cc2ccc(Cl)c(Cl)c2)c1=O	none
